According to article PMC7862700, “An all-to-all approach to the identification of sequence-specific readers for epigenetic DNA modifications on cytosine”:

Tests used:
Test in all cases: DAPPL (digital affinity profiling via proximity ligation, sequencing); 10 mM Tris-HCl pH 7.5, 50 mM NaCl, 1 mM DTT, 4% glycerol, room temperature, 30 min; GST-TFs on glutathione beads, 16-mer random dsDNA library, 0.1% formaldehyde crosslink after washing; high values mean tight binding
FLI1 = molecular target: T1, FLI1 (Homo sapiens, UniProt Q01543 1-452); conditions: protein: recombinant; tags: N-terminal GST; dsDNA, one strand shown
T1 sequence: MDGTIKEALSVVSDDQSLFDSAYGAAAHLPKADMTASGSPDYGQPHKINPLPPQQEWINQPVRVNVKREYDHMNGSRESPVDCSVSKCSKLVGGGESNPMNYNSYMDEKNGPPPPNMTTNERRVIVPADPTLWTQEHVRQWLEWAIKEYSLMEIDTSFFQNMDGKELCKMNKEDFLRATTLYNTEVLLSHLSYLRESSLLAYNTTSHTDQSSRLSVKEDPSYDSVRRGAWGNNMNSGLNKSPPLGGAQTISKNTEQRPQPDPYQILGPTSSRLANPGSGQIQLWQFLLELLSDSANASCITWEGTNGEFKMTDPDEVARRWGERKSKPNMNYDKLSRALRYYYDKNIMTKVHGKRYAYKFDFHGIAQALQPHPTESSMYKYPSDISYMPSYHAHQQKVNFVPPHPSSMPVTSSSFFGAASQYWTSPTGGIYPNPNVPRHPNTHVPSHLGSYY
Procedure, shortened: (§1)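 Beads coated with glutathione captured GST-fused human transcription factors that had been expressed in yeast, and the factors were then given DNA barcodes and pooled with a tag-only sample. The pools were incubated with 200 nmole of a random double-stranded 16-mer DNA library in Tris/NaCl/DTT/glycerol buffer for 30 min at room temperature, washed, crosslinked with 0.1% formaldehyde and proximity-ligated with BsaI/T4 ligase at 37 °C for 1 h. PCR amplification and Illumina NextSeq500 sequencing came last. Binding signal is each hexamer's read frequency for a factor divided by its frequency for the tag-only sample.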

ELK1 = molecular target: T2, ELK1 (Homo sapiens, UniProt P19419 1-428); conditions: protein: recombinant; tags: N-terminal GST; dsDNA, one strand shown
T2 sequence: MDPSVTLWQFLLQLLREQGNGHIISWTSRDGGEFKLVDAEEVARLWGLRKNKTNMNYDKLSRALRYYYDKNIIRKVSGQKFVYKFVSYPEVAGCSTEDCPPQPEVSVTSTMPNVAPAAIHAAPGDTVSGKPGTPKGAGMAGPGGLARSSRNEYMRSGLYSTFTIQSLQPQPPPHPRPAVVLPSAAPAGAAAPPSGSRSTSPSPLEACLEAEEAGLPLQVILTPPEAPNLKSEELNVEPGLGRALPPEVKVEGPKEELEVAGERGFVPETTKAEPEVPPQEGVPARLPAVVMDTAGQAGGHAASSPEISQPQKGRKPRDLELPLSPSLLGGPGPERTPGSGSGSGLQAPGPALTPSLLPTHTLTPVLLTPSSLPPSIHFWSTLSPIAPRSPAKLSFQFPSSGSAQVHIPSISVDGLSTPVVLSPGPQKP
Procedure, shortened: as §1

GABPA = molecular target: T3, GABPA (Homo sapiens, UniProt Q06546 1-454); conditions: protein: recombinant; tags: N-terminal GST; dsDNA, one strand shown
T3 sequence: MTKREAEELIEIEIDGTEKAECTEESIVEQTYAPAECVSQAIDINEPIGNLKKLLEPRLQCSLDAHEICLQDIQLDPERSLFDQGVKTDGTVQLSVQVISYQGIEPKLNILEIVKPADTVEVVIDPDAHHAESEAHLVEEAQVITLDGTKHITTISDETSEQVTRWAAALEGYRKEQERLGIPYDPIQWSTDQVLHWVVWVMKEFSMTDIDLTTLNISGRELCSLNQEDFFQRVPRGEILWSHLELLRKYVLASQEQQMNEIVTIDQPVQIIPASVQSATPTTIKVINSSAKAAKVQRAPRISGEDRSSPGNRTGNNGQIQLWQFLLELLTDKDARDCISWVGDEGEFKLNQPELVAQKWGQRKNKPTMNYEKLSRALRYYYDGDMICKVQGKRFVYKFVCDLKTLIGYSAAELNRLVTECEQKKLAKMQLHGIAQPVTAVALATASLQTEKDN
Procedure, shortened: as §1

ERG = molecular target: T4, ERG (Homo sapiens, UniProt P11308 1-479); conditions: protein: recombinant; tags: N-terminal GST; dsDNA, one strand shown
T4 sequence: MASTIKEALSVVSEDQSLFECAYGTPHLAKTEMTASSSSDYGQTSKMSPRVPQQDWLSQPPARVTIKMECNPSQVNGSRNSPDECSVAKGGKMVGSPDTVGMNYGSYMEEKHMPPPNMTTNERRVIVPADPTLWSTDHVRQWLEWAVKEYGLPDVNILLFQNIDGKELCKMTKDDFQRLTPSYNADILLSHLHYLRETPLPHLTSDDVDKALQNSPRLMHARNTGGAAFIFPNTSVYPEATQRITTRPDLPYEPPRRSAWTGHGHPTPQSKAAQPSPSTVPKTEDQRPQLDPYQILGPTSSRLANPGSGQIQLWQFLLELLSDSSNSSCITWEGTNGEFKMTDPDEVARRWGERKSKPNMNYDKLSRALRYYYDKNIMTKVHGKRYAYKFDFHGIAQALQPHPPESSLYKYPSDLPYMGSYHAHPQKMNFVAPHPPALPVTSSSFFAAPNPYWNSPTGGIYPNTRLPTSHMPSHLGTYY
Procedure, shortened: as §1

ELF1 = ELF1 (Homo sapiens, UniProt P32519 1-619); conditions: protein: recombinant; tags: N-terminal GST; dsDNA, one strand shown
Procedure, shortened: as §1

EHF = molecular target: T5, EHF (Homo sapiens, UniProt Q9NZC4 1-300); conditions: protein: recombinant; tags: N-terminal GST; dsDNA, one strand shown
T5 sequence: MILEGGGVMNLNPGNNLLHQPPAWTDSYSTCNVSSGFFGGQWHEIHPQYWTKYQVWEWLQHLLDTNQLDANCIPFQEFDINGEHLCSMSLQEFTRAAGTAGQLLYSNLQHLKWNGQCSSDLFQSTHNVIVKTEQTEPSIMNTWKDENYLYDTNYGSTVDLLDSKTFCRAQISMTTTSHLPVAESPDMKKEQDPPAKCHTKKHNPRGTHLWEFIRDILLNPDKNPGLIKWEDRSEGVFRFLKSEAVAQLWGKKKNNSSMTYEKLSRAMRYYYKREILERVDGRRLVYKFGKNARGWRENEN
Procedure, shortened: as §1

SPI1 = SPI1 (Homo sapiens, UniProt P17947 1-270); conditions: protein: recombinant; tags: N-terminal GST; dsDNA, one strand shown
Procedure, shortened: as §1

SPIB = SPIB (Homo sapiens, UniProt Q01892 1-262); conditions: protein: recombinant; tags: N-terminal GST; dsDNA, one strand shown
Procedure, shortened: as §1

ELK3 = molecular target: T6, ELK3 (Homo sapiens, UniProt P41970 1-407); conditions: protein: recombinant; tags: N-terminal GST; dsDNA, one strand shown
T6 sequence: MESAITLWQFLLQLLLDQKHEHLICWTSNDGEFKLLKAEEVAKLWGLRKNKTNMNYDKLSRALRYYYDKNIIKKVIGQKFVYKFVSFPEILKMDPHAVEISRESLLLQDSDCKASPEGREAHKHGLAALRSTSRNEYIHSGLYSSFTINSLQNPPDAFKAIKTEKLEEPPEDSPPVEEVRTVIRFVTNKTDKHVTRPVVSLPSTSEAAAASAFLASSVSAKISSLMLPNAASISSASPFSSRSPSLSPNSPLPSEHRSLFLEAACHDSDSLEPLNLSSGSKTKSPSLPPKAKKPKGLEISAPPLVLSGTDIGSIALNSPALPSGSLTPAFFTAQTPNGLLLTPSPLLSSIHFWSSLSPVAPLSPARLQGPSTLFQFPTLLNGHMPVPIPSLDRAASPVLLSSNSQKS
Procedure, shortened: as §1

FEV = molecular target: T7, FEV (Homo sapiens, UniProt Q99581 1-238); conditions: protein: recombinant; tags: N-terminal GST; dsDNA, one strand shown
T7 sequence: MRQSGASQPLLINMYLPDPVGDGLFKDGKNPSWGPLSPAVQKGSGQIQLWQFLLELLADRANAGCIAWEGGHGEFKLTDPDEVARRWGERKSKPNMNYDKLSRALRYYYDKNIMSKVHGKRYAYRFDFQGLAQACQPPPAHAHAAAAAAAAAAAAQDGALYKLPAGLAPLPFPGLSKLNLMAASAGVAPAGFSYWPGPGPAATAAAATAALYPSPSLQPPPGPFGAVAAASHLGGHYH
Procedure, shortened: as §1

ETV5 = ETV5 (Homo sapiens, UniProt P41161 1-510); conditions: protein: recombinant; tags: N-terminal GST; dsDNA, one strand shown
Procedure, shortened: as §1

HSF1 = HSF1 (Homo sapiens, UniProt Q00613 1-529); conditions: protein: recombinant; tags: N-terminal GST; chain copies: 3; dsDNA, one strand shown
Procedure, shortened: as §1

SPIC = molecular target: T8, SPIC (Homo sapiens, UniProt Q8N5J4 1-248); conditions: protein: recombinant; tags: N-terminal GST; dsDNA, one strand shown
T8 sequence: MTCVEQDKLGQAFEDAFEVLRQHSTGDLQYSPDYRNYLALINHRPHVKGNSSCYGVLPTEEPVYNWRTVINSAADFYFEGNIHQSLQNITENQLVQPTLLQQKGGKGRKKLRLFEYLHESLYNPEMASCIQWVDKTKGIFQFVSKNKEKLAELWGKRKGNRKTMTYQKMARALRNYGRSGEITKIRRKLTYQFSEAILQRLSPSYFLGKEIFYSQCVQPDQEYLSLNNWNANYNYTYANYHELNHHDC
Procedure, shortened: as §1

ELF4 = ELF4 (Homo sapiens, UniProt Q99607 1-663); conditions: protein: recombinant; tags: N-terminal GST; dsDNA, one strand shown
Procedure, shortened: as §1

ELK4 = molecular target: T9, ELK4 (Homo sapiens, UniProt P28324-2 1-405); conditions: protein: recombinant; tags: N-terminal GST; dsDNA, one strand shown
T9 sequence: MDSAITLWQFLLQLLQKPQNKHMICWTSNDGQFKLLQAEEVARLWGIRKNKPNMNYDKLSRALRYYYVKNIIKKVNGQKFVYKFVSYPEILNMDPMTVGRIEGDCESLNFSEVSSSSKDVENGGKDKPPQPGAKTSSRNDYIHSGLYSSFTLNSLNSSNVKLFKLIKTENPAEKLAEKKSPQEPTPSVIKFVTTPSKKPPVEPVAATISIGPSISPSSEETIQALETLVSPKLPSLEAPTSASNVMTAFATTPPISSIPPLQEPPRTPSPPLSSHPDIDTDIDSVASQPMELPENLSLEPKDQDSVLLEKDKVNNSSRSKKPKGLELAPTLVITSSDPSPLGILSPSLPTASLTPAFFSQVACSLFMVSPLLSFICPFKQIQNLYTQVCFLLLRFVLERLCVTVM
Procedure, shortened: as §1

ETV2 = molecular target: T10, ETV2 (Homo sapiens, UniProt O00321 1-342); conditions: protein: recombinant; tags: N-terminal GST; dsDNA, one strand shown
T10 sequence: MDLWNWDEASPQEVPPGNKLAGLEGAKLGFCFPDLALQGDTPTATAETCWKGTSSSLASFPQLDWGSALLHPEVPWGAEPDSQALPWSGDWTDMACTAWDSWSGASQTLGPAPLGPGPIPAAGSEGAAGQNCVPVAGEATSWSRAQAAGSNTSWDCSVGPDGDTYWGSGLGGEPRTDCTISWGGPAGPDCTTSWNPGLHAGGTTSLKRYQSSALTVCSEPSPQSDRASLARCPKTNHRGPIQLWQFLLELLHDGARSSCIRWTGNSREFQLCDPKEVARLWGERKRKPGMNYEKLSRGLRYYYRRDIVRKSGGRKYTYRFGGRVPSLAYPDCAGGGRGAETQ
Procedure, shortened: as §1

ELF3 = molecular target: T11, ELF3 (Homo sapiens, UniProt P78545 1-371); conditions: protein: recombinant; tags: N-terminal GST; dsDNA, one strand shown
T11 sequence: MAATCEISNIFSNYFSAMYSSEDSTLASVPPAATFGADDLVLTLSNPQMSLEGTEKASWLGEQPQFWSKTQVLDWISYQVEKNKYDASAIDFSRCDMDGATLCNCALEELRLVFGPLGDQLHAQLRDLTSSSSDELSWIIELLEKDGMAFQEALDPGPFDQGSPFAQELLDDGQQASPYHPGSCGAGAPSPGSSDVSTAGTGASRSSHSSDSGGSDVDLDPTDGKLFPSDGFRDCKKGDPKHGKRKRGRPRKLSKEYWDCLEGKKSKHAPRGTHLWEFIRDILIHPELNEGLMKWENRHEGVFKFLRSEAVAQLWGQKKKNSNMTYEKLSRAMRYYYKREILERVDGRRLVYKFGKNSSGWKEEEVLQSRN
Procedure, shortened: as §1

CRX = CRX (Homo sapiens, UniProt O43186 1-299); conditions: protein: recombinant; tags: N-terminal GST; dsDNA, one strand shown
Procedure, shortened: as §1

ETV1 = ETV1 (Homo sapiens, UniProt P50549 1-477); conditions: protein: recombinant; tags: N-terminal GST; dsDNA, one strand shown
Procedure, shortened: as §1

Sequence of ETV1 (P50549 whole entry): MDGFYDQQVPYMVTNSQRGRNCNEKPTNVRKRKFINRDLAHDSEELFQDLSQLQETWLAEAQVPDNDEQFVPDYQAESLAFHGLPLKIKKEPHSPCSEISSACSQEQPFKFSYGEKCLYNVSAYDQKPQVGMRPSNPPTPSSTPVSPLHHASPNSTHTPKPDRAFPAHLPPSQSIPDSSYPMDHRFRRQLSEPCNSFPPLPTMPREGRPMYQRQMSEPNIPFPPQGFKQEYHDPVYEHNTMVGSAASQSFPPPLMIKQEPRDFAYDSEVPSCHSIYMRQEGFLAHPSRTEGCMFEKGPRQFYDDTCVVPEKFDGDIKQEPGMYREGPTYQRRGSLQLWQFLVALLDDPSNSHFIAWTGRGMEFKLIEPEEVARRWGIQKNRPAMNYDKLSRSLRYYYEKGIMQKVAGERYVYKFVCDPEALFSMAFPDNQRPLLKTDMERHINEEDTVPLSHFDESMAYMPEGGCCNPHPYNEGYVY
Sequence of ELF1 (P32519 whole entry): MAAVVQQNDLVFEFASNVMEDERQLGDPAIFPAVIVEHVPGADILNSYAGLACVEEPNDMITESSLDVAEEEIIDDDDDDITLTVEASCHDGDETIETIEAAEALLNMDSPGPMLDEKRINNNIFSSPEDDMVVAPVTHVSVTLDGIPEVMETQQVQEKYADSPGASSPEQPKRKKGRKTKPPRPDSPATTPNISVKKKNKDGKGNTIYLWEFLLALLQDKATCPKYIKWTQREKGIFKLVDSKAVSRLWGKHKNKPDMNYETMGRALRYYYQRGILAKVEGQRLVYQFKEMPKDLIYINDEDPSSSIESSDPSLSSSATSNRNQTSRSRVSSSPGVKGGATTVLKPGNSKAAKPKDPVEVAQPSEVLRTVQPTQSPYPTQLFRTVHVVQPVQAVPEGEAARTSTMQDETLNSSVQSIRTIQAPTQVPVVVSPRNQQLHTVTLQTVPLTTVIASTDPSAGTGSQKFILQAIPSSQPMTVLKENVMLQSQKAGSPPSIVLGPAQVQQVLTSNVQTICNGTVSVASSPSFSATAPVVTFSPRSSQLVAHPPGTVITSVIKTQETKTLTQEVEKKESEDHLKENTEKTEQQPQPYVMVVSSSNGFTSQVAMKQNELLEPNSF
Sequence of HSF1 (Q00613 whole entry): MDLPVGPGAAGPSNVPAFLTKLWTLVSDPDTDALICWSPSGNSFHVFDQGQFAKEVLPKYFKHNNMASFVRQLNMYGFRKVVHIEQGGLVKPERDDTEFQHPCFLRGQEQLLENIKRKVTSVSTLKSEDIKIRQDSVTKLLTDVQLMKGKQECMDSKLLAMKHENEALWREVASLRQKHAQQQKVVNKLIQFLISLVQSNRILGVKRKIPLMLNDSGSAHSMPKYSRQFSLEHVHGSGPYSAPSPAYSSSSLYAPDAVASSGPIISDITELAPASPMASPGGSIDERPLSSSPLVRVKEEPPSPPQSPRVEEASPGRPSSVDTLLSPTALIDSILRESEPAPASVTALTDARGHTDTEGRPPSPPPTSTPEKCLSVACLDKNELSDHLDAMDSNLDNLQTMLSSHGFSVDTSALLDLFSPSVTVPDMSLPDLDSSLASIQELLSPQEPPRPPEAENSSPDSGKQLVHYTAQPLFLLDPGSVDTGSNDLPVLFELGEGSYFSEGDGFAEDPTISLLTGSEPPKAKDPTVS
Sequence of ELF4 (Q99607 whole entry): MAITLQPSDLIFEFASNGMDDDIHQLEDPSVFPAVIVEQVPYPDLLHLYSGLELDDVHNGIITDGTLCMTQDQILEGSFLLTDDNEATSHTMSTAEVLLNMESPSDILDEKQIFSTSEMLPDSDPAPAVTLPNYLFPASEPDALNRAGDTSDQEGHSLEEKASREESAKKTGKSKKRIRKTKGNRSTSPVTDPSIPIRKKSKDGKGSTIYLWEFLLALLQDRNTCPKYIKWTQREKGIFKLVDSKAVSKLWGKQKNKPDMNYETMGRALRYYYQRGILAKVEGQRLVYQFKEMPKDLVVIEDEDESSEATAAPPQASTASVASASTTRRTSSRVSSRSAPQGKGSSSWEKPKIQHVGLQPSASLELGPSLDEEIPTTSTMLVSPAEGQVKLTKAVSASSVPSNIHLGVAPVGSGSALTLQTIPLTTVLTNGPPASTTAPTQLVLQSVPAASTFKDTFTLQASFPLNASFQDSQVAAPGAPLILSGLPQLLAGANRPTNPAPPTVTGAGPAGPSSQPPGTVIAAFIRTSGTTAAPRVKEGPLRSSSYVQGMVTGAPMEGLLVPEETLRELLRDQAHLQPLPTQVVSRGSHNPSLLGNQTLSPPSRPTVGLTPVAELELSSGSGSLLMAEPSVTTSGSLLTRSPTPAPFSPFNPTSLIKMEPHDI
Sequence of SPIB (Q01892 whole entry): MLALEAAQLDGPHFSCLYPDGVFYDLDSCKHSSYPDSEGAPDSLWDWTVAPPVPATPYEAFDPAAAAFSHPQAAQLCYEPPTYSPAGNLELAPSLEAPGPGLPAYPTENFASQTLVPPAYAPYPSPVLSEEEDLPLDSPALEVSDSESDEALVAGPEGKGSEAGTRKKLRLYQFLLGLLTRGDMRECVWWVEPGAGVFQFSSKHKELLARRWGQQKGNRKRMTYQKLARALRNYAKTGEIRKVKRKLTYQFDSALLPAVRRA
Sequence of CRX (O43186 whole entry): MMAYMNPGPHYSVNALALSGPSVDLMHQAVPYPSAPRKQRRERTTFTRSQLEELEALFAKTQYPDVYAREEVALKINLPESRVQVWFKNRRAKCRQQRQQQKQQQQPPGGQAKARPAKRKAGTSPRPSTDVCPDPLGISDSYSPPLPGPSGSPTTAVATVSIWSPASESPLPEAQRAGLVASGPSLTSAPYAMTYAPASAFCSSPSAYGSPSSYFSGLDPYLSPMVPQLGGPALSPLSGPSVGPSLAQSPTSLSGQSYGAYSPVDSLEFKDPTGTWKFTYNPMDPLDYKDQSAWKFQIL
Sequence of ETV5 (P41161 whole entry): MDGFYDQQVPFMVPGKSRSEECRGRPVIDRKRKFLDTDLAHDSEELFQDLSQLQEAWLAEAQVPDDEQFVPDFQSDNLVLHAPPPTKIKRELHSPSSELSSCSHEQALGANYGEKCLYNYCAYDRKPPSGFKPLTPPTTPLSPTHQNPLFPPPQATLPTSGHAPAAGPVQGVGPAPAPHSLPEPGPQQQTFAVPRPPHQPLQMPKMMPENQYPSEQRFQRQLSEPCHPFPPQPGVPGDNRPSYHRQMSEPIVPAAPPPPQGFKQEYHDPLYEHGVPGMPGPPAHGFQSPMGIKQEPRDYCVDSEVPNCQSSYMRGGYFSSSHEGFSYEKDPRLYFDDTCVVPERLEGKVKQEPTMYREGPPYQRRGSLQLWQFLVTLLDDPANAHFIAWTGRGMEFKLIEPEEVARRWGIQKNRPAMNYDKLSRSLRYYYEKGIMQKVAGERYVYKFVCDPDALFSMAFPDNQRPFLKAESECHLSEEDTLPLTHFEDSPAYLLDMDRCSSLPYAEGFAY

With GCCCTT the binding signal (FLI1) was 1.23 fold enrichment (6-mer frequency, TF over GST control), the binding signal (ELK1) was 1.11 fold enrichment (6-mer frequency, TF over GST control) and the binding signal (GABPA) was 1.18 fold enrichment (6-mer frequency, TF over GST control). For the same sequence, the binding signal (ERG) was 1.16 fold enrichment (6-mer frequency, TF over GST control), the binding signal (ELF1) was 1.25 fold enrichment (6-mer frequency, TF over GST control) and the binding signal (EHF) was 1.19 fold enrichment (6-mer frequency, TF over GST control). For the same sequence, the binding signal (SPI1) was 1.22 fold enrichment (6-mer frequency, TF over GST control), the binding signal (SPIB) was 1.28 fold enrichment (6-mer frequency, TF over GST control) and the binding signal (ELK3) was 1.24 fold enrichment (6-mer frequency, TF over GST control). The binding signal (FEV) was 1.19 fold enrichment (6-mer frequency, TF over GST control), the binding signal (ETV5) was 1.16 fold enrichment (6-mer frequency, TF over GST control) and the binding signal (HSF1) was 1.11 fold enrichment (6-mer frequency, TF over GST control). For the same sequence, the binding signal (SPIC) was 1.1 fold enrichment (6-mer frequency, TF over GST control), the binding signal (ELF4) was 1.13 fold enrichment (6-mer frequency, TF over GST control) and the binding signal (ELK4) was 1.19 fold enrichment (6-mer frequency, TF over GST control). The binding signal (ETV2) was 1.28 fold enrichment (6-mer frequency, TF over GST control), the binding signal (ELF3) was 1.29 fold enrichment (6-mer frequency, TF over GST control) and the binding signal (CRX) was 1.06 fold enrichment (6-mer frequency, TF over GST control). The binding signal (ETV1) was 1.17 fold enrichment (6-mer frequency, TF over GST control).
